D2 ag-1: activates the human D2 dopamine receptor | P14416 | HEK293 T-REx D2 cells, calcium flux agonist mode | activation, % at 2 µM | actives 0.53% (n = 340,000) | AID 485358;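 active = activation over 3 SD above normal in the single-dose calcium agonist read, cut at about 30% in these data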
Target sequence (P14416 whole entry, looked up): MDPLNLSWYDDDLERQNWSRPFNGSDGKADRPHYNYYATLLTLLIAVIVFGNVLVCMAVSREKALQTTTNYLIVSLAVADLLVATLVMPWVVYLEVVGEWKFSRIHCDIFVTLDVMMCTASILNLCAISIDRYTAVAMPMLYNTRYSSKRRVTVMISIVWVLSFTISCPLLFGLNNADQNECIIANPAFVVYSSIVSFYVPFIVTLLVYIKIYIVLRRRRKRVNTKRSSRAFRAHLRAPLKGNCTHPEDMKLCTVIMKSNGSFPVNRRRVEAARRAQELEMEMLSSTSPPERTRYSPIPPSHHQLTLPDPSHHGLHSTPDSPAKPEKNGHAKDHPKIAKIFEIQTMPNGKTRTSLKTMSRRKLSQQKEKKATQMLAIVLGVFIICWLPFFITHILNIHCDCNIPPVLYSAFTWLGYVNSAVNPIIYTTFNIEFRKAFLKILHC
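Tetracycline-induced HEK293 Trex cells with D2 receptor force-coupled to calcium signaling, plated overnight at 30 C and loaded with no-wash calcium dye. Calcium flux read kinetically for 180 s after compound addition; responses flag agonists.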
D2 antagonist: D2 dopamine receptor (human) antagonism; inhibition, % at 10 µM; actives 2% (n = 340,000); AID 485344; HEK293 TREx D2 cells, calcium flux, dopamine EC80; P14416; in the data active = inhibition above about 30%; inactive = below that, where a call was filed
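Cells plated overnight at 30 C with tetracycline; no-wash calcium dye, 30–90 min RT; 10 s baseline; compound pinned; 180 s read; EC80 dopamine added; another 180 s read.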
D2 ag-2: human D2 receptor agonism in beta-arrestin assay; DiscoveRx PathHunter D2 beta-arrestin, luminescence, 90 min; 100% = 57 uM dopamine signal; actives 0.084% (n = 360,000); activation, % (no concentration beside the values); in the data active = activation above about 40%; inconclusive = between about 15% and that limit
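DiscoveRx PathHunter D2 beta-arrestin cells (2,100/well) attached overnight, then compound-stimulated 90 min at 37 C in HBSS/10 mM HEPES/0.1% Tween-20 buffer; beta-galactosidase complementation read by luminescence after 1 h at ambient temperature. Dopamine 57 uM final (EC100) as control.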
D2 PAM-1: potentiates the human D2 dopamine receptor allosterically; P14416; DiscoveRx D2 beta-arrestin cells, luminescence, 90 min; 100% = 57 uM dopamine signal; actives 0.23% (n = 360,000); potentiation, % (no concentration beside the values); AID 624464; in the data active = potentiation above about 50%; inconclusive = mostly about 30% to 49%
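D2 cells co-treated with compound plus 50 nM dopamine (EC20) for 90 min at 37 deg C to detect potentiation. Beta-arrestin recruitment was read as enzyme-fragment luminescence after 1 h at ambient temperature. Full response was set by 57 uM dopamine.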
D2 PAM-2: positive allosteric modulators of human D2 dopamine receptor | HEK293 T-REx D2, calcium flux, EC20 dopamine potentiation | P14416 | actives 0.34% (n = 340,000) | potentiation, % at 10 µM;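 active = potentiation over 3 SD above the plate norm, cut at about 30% in these data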
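Cells plated with tetracycline inducer and held overnight at 30 C; calcium dye loaded 30–90 min at room temperature; baseline taken, compound added and read 180 s; EC20 dopamine then added and read 180 s.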
D3 arrestin ag: activates human D3 dopamine receptor beta-arrestin recruitment; AID 720506; shares compounds with D2 ag-1; DiscoveRx D3 beta-arrestin cells, luminescence, 90 min; Potency, µM (top dose mostly 76.9 µM), hits mostly activators; actives 4% (n = 2,300); also: nearly all actives have a fitted effect of over 70% in size
D2 ag-3: counter-screen for D3 agonists: human D2 dopamine receptor agonism. actives 5.9% (n = 2,300). Potency, µM (highest dose often 76.9 µM), actives largely listed as activators. DiscoveRx PathHunter D2 beta-arrestin, luminescence, 90 min; response scale: percent relative to full dopamine signal. shares compounds with D2 ag-1; also: nearly all actives have a fitted effect of over 70% in size
Hits are given with their value; - = inactive; ? = inconclusive; . = no result given. Shown are actives, neighbours in structure and some others; about 2.4% of the full set was active somewhere. Unless noted, calls follow the shape of the dose curve; as a rule, active = well fitted activation curve with a large enough effect; inconclusive = small, poorly fitted or top-dose-only effect; inactive = flat fitted curve, though single readings scatter.

SMILES	D2 ag-1	D2 antagonist	D2 ag-2	D2 PAM-1	D2 PAM-2	D3 arrestin ag	D2 ag-3
CC(=O)c1ccc(OCCCOc2cccc3cccnc23)cc1	-	-	-	-	-	.	.
COc1ccc(N(S(=O)(=O)c2ccccc2)S(=O)(=O)c2ccccc2)c(N)c1	-	-	-	-	-	.	.
CCOc1ccc(OCCCCN2CCCC2)cc1	-	-	-	-	-	.	.
CC(=O)Nc1ccc(NC(=O)COc2cc(O)c3c(c2)OC(C)(C)CC3=O)cc1	-	-	-	-	-	.	.
COc1ccc(C2(NC(C)=O)CCN(C(=O)CCC(=O)O)CC2)cc1	50.8	-	-	-	-	-	-
COc1ccccc1C(=O)N(Cc1nc(-c2ccc(Cl)cc2)no1)C(C)C	51	-	-	-	-	-	-
COc1ccc(NC(=O)N2CCCC(c3ccccc3)C2)cc1 (configuration not stated)	.	.	-	-	.	-	-
COc1ccc(C(=O)Nc2cc(Cl)ccc2-n2cncn2)c(OC)c1OC	-	-	-	-	-	-	-
Cc1ccc(C(=O)N2CCN(C34CC5CC(CC(C5)C3)C4)CC2)o1	.	.	-	-	.	-	-
COc1cc(CNCCCN2CCOCC2)ccc1OCC(=O)NC(C)(C)C	-	-	-	-	-	.	.
O=C1CCC2CN3CCc4c([nH]c5ccccc45)C3CC2C1 (configuration not stated)	.	.	-	-	.	.	.
CC(C)c1cccc(C(C)C)c1OC(=O)[C@H]1OC(c2ccc(Br)cc2)=C[C@@H]1c1ccc(Br)cc1	-	-	-	-	-	-	-
Cc1ccccc1NC(=O)c1ccccc1NC(=O)c1ccco1	-	-	-	-	-	.	.
O=C1NC(c2cccs2)Nc2ccccc21 (configuration not stated)	-	-	-	-	-	.	.
Fc1cccc(CN2CCN(c3ncccn3)CC2)c1	77	83	80	55	-	?	1.4µM
O=C(c1ccc2c3c(cccc13)CC2)C1CCCN(C(=O)c2ccc[n+]([O-])c2)C1 (configuration not stated)	-	-	-	-	-	-	-
O=C(COc1ccccc1)NCCS(=O)(=O)N1CCN(c2ccccc2)CC1	-	77.4	?	-	-	-	?
O=C(O)c1cc(-c2ccc(Cl)c(Cl)c2)n(-c2ccc(F)cc2)n1	-	-	-	-	-	.	.
Cc1cccc(Cn2c(=O)n(CCC(=O)NCc3ccc4c(c3)OCO4)c(=O)c3sccc32)c1	-	.	.	.	-	.	.
CCOc1ccccc1C(=O)NCC(c1cccs1)S(=O)(=O)c1ccc(F)c(C)c1 (configuration not stated)	-	.	.	.	-	.	.
N#CC[C@H](Cc1ccccc1)N1CCN(CCc2ccccc2)CCC1=O	49.6	33.6	-	-	-	-	-
Cc1ccc(-c2nnc(SCC(=O)N/N=C/c3c(C)nn(-c4ccccc4)c3C)n2-c2ccc(C)cc2)cc1	-	-	-	-	-	.	.
CCc1cc(=O)oc2c(C)c(OCC(=O)NCCCn3ccnc3)ccc12	-	-	-	-	-	.	.
CCCN(CCC)CCCNC(=O)CC(C(=O)N1CCc2ccccc21)n1ccnc1 (configuration not stated)	-	-	-	-	-	-	-
CN(Cc1ccccc1)C(=O)CCN1C(=O)c2cccc([N+](=O)[O-])c2C1=O	.	.	-	-	.	.	.
SMILES	D2 ag-1	D2 antagonist	D2 ag-2	D2 PAM-1	D2 PAM-2	D3 arrestin ag	D2 ag-3
CCOc1cc(CNCCc2ccc(S(N)(=O)=O)cc2)ccc1OCc1ccc(Cl)cc1	-	64.9	-	-	-	?	?
O=C(O)COc1ccccc1/C=C1\SC(=S)N(NC(=O)c2ccccc2O)C1=O	-	-	-	-	-	.	.
CCCCS(=O)CC(CS(=O)CCCC)OC(=O)c1ccccc1 (configuration not stated)	-	-	-	-	-	.	.
CCOc1ccccc1N1CCN(C(=O)c2ccc(OCC(=O)N3CCOCC3)c(OC)c2)CC1	-	-	-	-	-	.	.
c1ccc(CCCNCC2COc3ccccc3O2)cc1 (configuration not stated)	48	86	-	-	-	?	-
COc1ccc([C@H]2CC(=O)C=C(c3ccc4c5c(cccc35)CC4)C2)cc1	-	-	-	-	-	-	-
CC(C)(C)C(=O)NC(=S)NNC(=O)c1sc2ccccc2c1Cl	146	57	-	-	-	-	-
Cc1ccc(OCC(=O)O/N=C(\N)Cc2cccs2)cc1C	.	.	-	-	.	.	.
Cc1cccc(N2CCN(C(=O)CCC(=O)NNc3nc4ccccc4c4nc(C)nn34)CC2C)c1 (configuration not stated)	-	.	.	.	-	.	.
Cc1cc(/C=C(\C#N)C(N)=O)c(C)n1-c1ccc(N2CCOCC2)c([N+](=O)[O-])c1	55.2	-	-	-	-	-	-
O=C(NCCN1CCN(c2ccccc2)CC1)Nc1ccccc1Cl	64	35	-	-	-	?	-
Cc1[nH]c2ccccc2c1C(=O)CN1C(=O)C(=O)N(C2CCCC2)C1=O	-	-	-	-	-	-	-
Cc1cc(C(F)(F)F)nn2cnnc12	-	-	-	-	-	.	.
NC(=O)CSc1nccn1Cc1ccccc1	-	45	-	-	-	-	-
c1nc(N2CCN(Cc3ccc4c(c3)OCO4)CC2)c2[nH]cnc2n1	.	.	-	81.5	.	-	2.82µM
CCOc1ccc(C(=O)NC2CC3CCCC(C2)N3Cc2ccccc2)cc1 (configuration not stated)	.	.	-	-	.	.	.
O=C(O)CNC(=O)c1ccccc1Br	-	40	-	-	-	-	-
CC(=O)Nc1cccc(-c2ccnc3c2CC(C(=O)NCc2ccco2)O3)c1 (configuration not stated)	.	.	-	-	.	.	.
CC(C(=O)N(C)Cc1ccccc1)N1CCN(C/C=C/c2ccccc2)CC1 (configuration not stated)	69	69	?	-	-	?	?
CCC(=O)N1CCc2cc(CNS(=O)(=O)c3ccc(CC(C)C)cc3)ccc21	-	.	.	.	-	.	.
COc1ccc(S(=O)(=O)N2CCCC2CNC(=O)C(=O)NC2CCCC2)cc1 (configuration not stated)	.	.	-	-	.	.	.
CC(C)C(NC(=O)C12CC3CC(CC(C3)C1)C2)C(=O)NC1=NCCS1 (configuration not stated)	-	-	.	.	-	.	.
CCOC(=O)C1CCCN(C(=O)CSc2ccccc2)C1 (configuration not stated)	-	-	-	-	-	.	.
OCC1(Cc2ccc(Cl)cc2)CCN(CCCc2ccccc2)CC1	77.6	69.1	40.6	-	-	-	?
CC(=O)c1cccc(NC(=O)c2ccc(NC(=O)CC3SC(N4CCCCC4)=NC3=O)cc2)c1 (configuration not stated)	-	-	-	-	-	.	.

Screening results (PubChem)
